# Screens deposited in PubChem BioAssay by National Center for Advancing Translational Sciences (NCATS).
# KCNH2 WT inh = KCNH2 (human, wildtype) channel inhibition; activity change, % at 1.84 µM; U2OS, BacMam KCNH2, thallium flux FluxOr; hits give low values; actives 0.37% (n = 340,000); Q12809;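 active means maximum activity change below -70%; inconclusive means maximum activity change between -70% and -50%; inactive means maximum activity change above -50%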; further: on the % scale 0 is the no-effect control and ±100 the full control effect
# Target sequence (Q12809 whole entry, looked up): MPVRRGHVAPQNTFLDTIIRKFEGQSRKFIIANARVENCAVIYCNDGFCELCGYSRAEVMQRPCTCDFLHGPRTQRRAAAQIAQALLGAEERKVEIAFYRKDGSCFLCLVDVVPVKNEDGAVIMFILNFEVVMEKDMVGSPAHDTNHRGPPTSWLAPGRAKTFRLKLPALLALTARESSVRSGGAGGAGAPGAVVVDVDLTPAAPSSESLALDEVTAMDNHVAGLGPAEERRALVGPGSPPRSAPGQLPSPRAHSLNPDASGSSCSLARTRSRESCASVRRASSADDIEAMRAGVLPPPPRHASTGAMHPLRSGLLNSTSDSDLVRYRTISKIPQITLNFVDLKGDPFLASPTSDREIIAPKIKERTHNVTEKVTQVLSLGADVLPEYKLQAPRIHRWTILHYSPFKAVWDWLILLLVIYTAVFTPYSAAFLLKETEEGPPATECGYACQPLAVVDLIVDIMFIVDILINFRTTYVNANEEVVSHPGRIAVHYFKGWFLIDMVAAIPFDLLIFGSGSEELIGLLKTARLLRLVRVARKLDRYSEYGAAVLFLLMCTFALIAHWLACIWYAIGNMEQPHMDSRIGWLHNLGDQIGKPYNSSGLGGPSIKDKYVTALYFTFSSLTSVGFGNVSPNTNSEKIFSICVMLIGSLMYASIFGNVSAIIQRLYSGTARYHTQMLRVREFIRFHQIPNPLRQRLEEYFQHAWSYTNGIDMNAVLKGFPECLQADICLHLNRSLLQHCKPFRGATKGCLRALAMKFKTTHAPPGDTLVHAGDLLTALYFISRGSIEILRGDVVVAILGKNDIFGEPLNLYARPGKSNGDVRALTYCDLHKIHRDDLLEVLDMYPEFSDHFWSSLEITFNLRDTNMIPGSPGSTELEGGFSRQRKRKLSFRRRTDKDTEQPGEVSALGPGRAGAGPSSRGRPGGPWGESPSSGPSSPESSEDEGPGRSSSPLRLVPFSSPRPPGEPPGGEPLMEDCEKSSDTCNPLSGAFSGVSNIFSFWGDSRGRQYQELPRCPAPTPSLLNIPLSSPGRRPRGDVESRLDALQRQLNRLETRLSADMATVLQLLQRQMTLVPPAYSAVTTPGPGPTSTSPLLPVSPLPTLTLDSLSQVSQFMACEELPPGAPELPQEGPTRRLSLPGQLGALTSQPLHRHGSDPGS
#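 U2OS cells were transduced with wild-type KCNH2 virus (2.03 x 10^8 / mL) for 4 h at room temperature, then cultured overnight at 37 C. Thallium flux was read with FluxOr dye. Rate constants were normalized to DMSO controls.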
# MBNL1-CUG inh = inhibitors of human MBNL1 binding to CUG repeat RNA | Q9NR56 | TR-FRET MBNL1-His/biotin-(CUG)12 binding, 665/545 ratio | Potency, µM (highest dose often 57.5 µM), inactives show top-dose activity change, negative = inhibition, most hits filed as inhibitors | actives 0.036% (n = 280,000) | AID 2675; active means well fitted inhibition curve with a large enough effect in the signal ratio, with a control signal flat, not every such curve was filed as active; inconclusive means small, poorly fitted or top-dose-only effect, or effect the other way, or a change in a side signal; inactive means no such curve, though single readings can be large or run the other way; the % refers to the signal ratio; further: potency means the concentration at half of the fitted maximal effect; on the % scale 0 is the no-effect control and ±100 the full control effect
#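 TR-FRET between His-tagged MBNL1 and biotin-(CUG)12 RNA, detected with Tb anti-His antibody (0.055 ng/ul) and streptavidin-XL665 (5 nM), 60 min at room temperature. Compounds titrated 92 nM to 58 uM; 665/545 nm ratio normalized to buffer and complex controls.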
# KCNH2 3.1 inh = blocks the human KCNH2 3.1 channel isoform | actives 0.95% (n = 340,000) | activity change, % (tested at about 1.8 µM) | U2OS KCNH2 3.1, thallium flux FluxOr; hits give low values;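 active means maximum activity change below -70%; inconclusive means maximum activity change from -70% to -50%; inactive means maximum activity change above -50%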;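 further: thallium influx rate constant from kinetic fluorescence after stimulation buffer; on the % scale 0 is the no-effect control and ±100 the full control effect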
#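 Steps: virus added to U2OS suspension (4 h, RT, dark); medium with 10% FBS added, cells plated, 37 C overnight; FluxOr/Red40 loading buffer 45 min RT; stimulation buffer, 2 min kinetic read; rate constant normalized.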
# TRPV1 PAM = human TRPV1 potentiation; potentiation, % at 8.33 µM; actives 0.02% (n = 320,000); TRPV1-expressing cells, Fluo-8 calcium influx, capsaicin EC20 potentiation; in the data active means potentiation above about 80%; inconclusive means between about 30% and that limit; further: 0% is about no effect
#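 Fluo-8 calcium influx in TRPV1-expressing cells, kinetic read (ex 480/em 520 nm). Compound added and read 3 min for agonist activity, followed by capsaicin at EC20 final and 2 min further read for enhancement.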
# TRPV1 ag = agonists of human vanilloid receptor 1 (TRPV1); Q8NER1; activation, % at 8.33 µM; TRPV1-expressing cells, Fluo-8 calcium influx, agonist mode; actives 0.19% (n = 320,000); in the data active means activation above about 80%; inconclusive means between about 30% and that limit; further: 0% is about no effect
#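 Fluo-8 calcium influx in TRPV1-expressing cells, kinetic read (ex 480/em 520 nm). Compound added and read 3 min for agonist activity, followed by capsaicin at EC20 final and 2 min further read for enhancement.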
# Starred values were filed as active, the others as inactive; ? = inconclusive; / = not tested or not shown. A selection: hits, their analogues and other compounds. The true share with any hit is near 1.3%.
SMILES,KCNH2 WT inh,MBNL1-CUG inh,KCNH2 3.1 inh,TRPV1 PAM,TRPV1 ag
COc1ccc(CN2CCC(Cc3ccccc3)CC2)cc1OC,26.4,-22.3%,0.5,-8.1,1.6
c1ccc(Nc2ncnc3c2oc2ccccc23)cc1,0.2,9.8%,2.7,-4.5,81.0*
C(=N\n1cnnc1)/c1cccs1,12.1,5.0%,-85.8*,-5.2,0.7
COc1ccc(C[C@H]2CN3C(=NC[C@H]3Cc3ccccc3)N2CCNC(=O)CCC2CCCCC2)cc1,-107.2*,6.7%,?,16.2,4.4
CCN(Cc1ccccc1)c1ccc(N=Nc2nn(C)c(C)c2[N+](=O)[O-])cc1,0.9,?,-1.1,-1.6,0.9
Cc1ccc(NC(=O)CN(C)C(=O)c2cccc(S(=O)(=O)NCc3ccco3)c2)cc1,0.3,/,2.8,-16.1,-2.1
O=C1NN(c2ccccc2)C(=O)/C1=C/c1ccc(Sc2cccc3ccccc23)o1,2.5,51.2%,1.1,12.6,-1.2
CN(C)c1ncc(CN2CCC(CO)(CCCc3ccccc3)CC2)s1,19.6,-4.3%,-7.0,10.8,2.5
COc1ccc(CNCC(O)(c2ccccc2)c2ccccc2)cc1,19.5,3.4%,-4.8,2.9,2.0
COc1cc(CNCCc2c[nH]c3ccccc23)ccc1OCc1ccc(F)cc1,-20.4,-3.2%,-87.7*,-17.6,9.2
CC(C)NC(=O)N(C)C[C@H]1Oc2ccc(NC(=O)Nc3ccccc3)cc2C(=O)N([C@@H](C)CO)C[C@@H]1C,19.3,/,-145.1*,/,/
COCCC(=O)NC1CCCc2c1cnn2-c1cccc(C)c1C (configuration not stated),-4.1,-5.3%,5.5,-18.3,3.6
O=C(CCCSc1nc2ccccc2[nH]1)N1CCN(c2ccc([N+](=O)[O-])cc2)CC1,-105.2*,6.2%,-115.9*,16.3,-4.3
COC(=O)c1cn(CC(=O)N2CCCCCC2)c2ccccc12,11.7,-3.4%,-18.1,-4.6,-3.3
Cc1cccc(NC(=O)Cn2cnc3c(cnn3-c3ccc(F)cc3)c2=O)c1C,1.0,-7.2%,8.7,3.2,3.6
CCCn1c(S(=O)(=O)O)nc2ccccc21,-18.3,-12.9%,14.0,-10.0,-0.9
CC(C)c1ccccc1NC(=O)c1cccc(NC(=O)c2ccccc2)c1,-0.2,-7.2%,-2.6,-7.3,18.5
Cc1cc(/C=C2\Cc3ccccc3C2=O)c(C)n1-c1ccccc1,2.5,27.2%,0.1,-1.1,86.0*
CCc1nnc(NC(=O)/C=C/c2cccs2)s1,-3.2,21.1%,-4.7,-10.2,-2.6
CCCCOC(=O)Nc1ccc(C(N)=O)cc1,4.2,-1.7%,7.7,-29.2,12.3
COc1ccc(O)c(-c2[nH]ncc2C(=O)c2cccc(C)c2)c1,25.8,0.2%,-109.3*,-7.2,4.4
Cc1cccc(N2CCN(C(=O)c3ccc(NS(=O)(=O)c4ccc5[nH]c(=O)[nH]c5c4)cc3)CC2)c1C,-0.7,9.5%,9.1,4.1,-0.9
CCOc1ccc(CCNC(=O)COC(=O)c2cc([N+](=O)[O-])ccc2N2CCOCC2)cc1OCC,-9.1,?,-3.9,-9.7,-0.1
CC1(C)NC(=O)N(CC(O)CN(Cc2ccccc2)Cc2ccccc2)C1=O (configuration not stated),16.8,-1.6%,-2.1,-3.1,82.5*
O=c1cc(N2CCCCC2)c(-c2ccccc2)nn1Cc1ccc(Cl)cc1,-7.6,0.0%,-94.5*,-2.5,?
SMILES,KCNH2 WT inh,MBNL1-CUG inh,KCNH2 3.1 inh,TRPV1 PAM,TRPV1 ag
COc1ccc(Cc2noc(CN3CCN(Cc4csc(C)n4)CC3)n2)cc1OC,-4.8,-5.1%,4.0,2.0,-0.5
CCOC(=O)c1ccccc1NC(=O)COC(=O)c1cc([N+](=O)[O-])ccc1N1CCOCC1,-0.6,/,3.6,2.6,25.0
O=C(CN1C(=O)COc2ccc(S(=O)(=O)N3CCCC3)cc21)Nc1cccc(F)c1,12.3,-0.6%,-115.6*,-11.0,-0.1
O=C(NCc1cccnc1)C1CCC(c2ccc(Cl)cc2)CC1 (configuration not stated),17.3,0.8%,-8.2,-13.5,115.2*
Cc1ccc(NC(=O)C(=O)NCCOc2ccc(Cl)cc2)c(C)c1,-4.8,/,-7.1,3.0,1.9
c1nc(NCC2(N3CCOCC3)CCCCC2)c2ccsc2n1,7.5,-2.5%,-5.0,-11.9,4.2
CCOC(=O)c1ccc(NC(=O)N2CCN(c3cccc(OC)c3)CC2)cc1,-12.9,-9.5%,-12.6,-20.1,99.0*
CCN(CC)C(=O)c1cn(C)c(=O)c2cc(OC)c(OC)cc12,4.4,-4.5%,-197.6*,-0.9,1.7
O=C(COc1cccnc1[N+](=O)[O-])N1N=C(c2ccc(Cl)cc2)CC1c1ccco1 (configuration not stated),18.1,214.0%,-33.1,-9.6,-2.0
CCOc1ccc(CN(C)CC(=O)c2c(N)n(Cc3ccccc3)c(=O)n(CC)c2=O)cc1OC,-117.3*,-0.6%,-101.0*,-5.2,-1.1
C=CCNC(=S)NNC(=O)COc1cccc(Cl)c1,0.5,-2.0%,8.1,5.2,0.5
NC(=O)c1ccc(NC(=O)CSc2nnc(C3CCCCC3)n2N)cc1,6.6,-6.0%,-138.2*,9.6,-3.8
CC1CCCC(NC(=O)COC(=O)c2ccc3ncsc3c2)C1C (configuration not stated),1.0,/,-26.4,5.1,0.9
CC[C@]12c3[nH]c4ccccc4c3CCN1C(=O)C(CC(=O)NCCN1CCOCC1)C[C@@H]2C(=O)N1CCN(C(=O)C2CC2)CC1 (some centres not stated),-114.1*,/,5.9,/,/
O=C(Cc1ccccc1F)Nc1cccc(S(=O)(=O)N2CCOCC2)c1,-2.6,/,17.0,/,/
CCOC(=O)COc1ccc2c(C)cc(=O)oc2c1C(=O)c1ccccc1,-0.5,-3.6%,-5.6,4.1,2.3
COc1cccc(-c2noc(C3CCCN(C(=O)CC(C)(C)C)C3)n2)c1 (configuration not stated),-87.4*,-9.3%,-21.6,2.1,-4.5
O=C(OCN1C(=O)c2ccccc2C1=O)c1cc(S(=O)(=O)N2CCOCC2)ccc1F,-34.9,/,8.2,9.6,-0.2
COc1ccc(CCNC(=O)COc2ncnc3cc([N+](=O)[O-])ccc23)cc1,0.9,?,-107.3*,4.1,-0.8
CCOc1ccccc1NC(=O)CSc1nnc(Cc2cccn2C)n1-c1ccc(F)cc1,-2.8,?,-0.4,15.0,-4.2
CN1C(C(=O)NCCc2cccs2)CC2Cn3c(nc4cc(Cl)c(Cl)cc43)C21 (configuration not stated),7.7,-3.4%,-10.4,5.1,1.9
Cc1nnc(SCC(=O)Nc2cc(S(=O)(=O)N3CCCC3)ccc2Cl)n1C1CC1,1.0,/,-96.7*,2.5,-3.3
O=C(NC1CCN(Cc2ccccc2)CC1)c1ccccc1,-4.0,-7.8%,1.2,-8.4,4.0
CC1=NN(c2nc(N)nc(/C(C#N)=C/c3ccc([N+](=O)[O-])o3)n2)C(C)(C)C1,-6.4,/,-72.4*,/,/
